Laboratory results: PubChem BioAssay
A number with no mark means an inactive call. For some assays here: Measured potencies and affinities stand elsewhere. Activity calls are given as the source filed them. Unless noted, the rule behind the calls is not given here.

Tests used:
[1] = antimalarial activity against Dd2 strain (AID 2302;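 active = growth inhibition above 50% at the single 2 µM test dose, taken to imply half-maximal potency below 2 µM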;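 note: 0% = DMSO untreated growth and 100% = chloroquine plus artemisinin killed control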); conditions: P. falciparum Dd2 in RBCs, LDH growth readout, 72 h; at 2 µM; hits give high values
[2] = human hepatoma cell viability loss – ATP luminescence, cytotoxicity control for P. falciparum antimalarial project, primary screen (AID 2303;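 active = inhibition above 50%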;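 note: 0% = DMSO wells and 100% = digitonin-killed cells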); conditions: HepG2 viability, 24-48 h, at 10 µM, hits give high values
[3] = biological target: L-lactate dehydrogenase (Plasmodium falciparum (isolate CDC / Honduras)) (UniProt Q27743); test: PfLDH activity inhibition – cell lysate, 3D7 strain, counter-screen for P. falciparum growth inhibition project (AID 2304);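 note: 0% = vehicle and 100% = reference inhibitor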; conditions: P. falciparum 3D7 crude extract, LDH APAD/NBT absorbance; at 2 µM; hits give high values
Sequence of L-lactate dehydrogenase (Plasmodium falciparum (isolate CDC / Honduras)) (Q27743 whole entry, looked up): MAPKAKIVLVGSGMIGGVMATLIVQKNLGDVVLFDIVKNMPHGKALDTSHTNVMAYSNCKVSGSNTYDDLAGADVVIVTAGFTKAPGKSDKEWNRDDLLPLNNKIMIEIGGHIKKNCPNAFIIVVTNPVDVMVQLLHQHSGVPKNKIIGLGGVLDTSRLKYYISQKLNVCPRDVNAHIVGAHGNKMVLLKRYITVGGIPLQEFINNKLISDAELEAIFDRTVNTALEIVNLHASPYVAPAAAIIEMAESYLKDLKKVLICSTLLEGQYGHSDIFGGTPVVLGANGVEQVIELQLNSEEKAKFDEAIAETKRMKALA

[4] = inhibition of 3D7 malaria parasite growth – strain 3D7 (AID 2306);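 note: 0% = DMSO wells and 100% = chloroquine plus artemisinin control wells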; conditions: P. falciparum 3D7 erythrocytic growth, LDH absorbance, 72 h; at 2 µM; hits give high values
[5] = biological target: Calcium-dependent protein kinase 1 (Plasmodium falciparum (isolate 3D7)) (UniProt P62344); test: PfCDPK1 kinase inhibitors, biochemical, TCAMS library (AID 1159585; cut-off not given, nearly all actives have IC50 up to about 0.98 µM;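 note: inhibitors leave more ATP so luminescence rises with inhibition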); conditions: recombinant PfCDPK1, Kinase-Glo ATP depletion luminescence
Sequence of Calcium-dependent protein kinase 1 (Plasmodium falciparum (isolate 3D7)) (P62344 whole entry, looked up): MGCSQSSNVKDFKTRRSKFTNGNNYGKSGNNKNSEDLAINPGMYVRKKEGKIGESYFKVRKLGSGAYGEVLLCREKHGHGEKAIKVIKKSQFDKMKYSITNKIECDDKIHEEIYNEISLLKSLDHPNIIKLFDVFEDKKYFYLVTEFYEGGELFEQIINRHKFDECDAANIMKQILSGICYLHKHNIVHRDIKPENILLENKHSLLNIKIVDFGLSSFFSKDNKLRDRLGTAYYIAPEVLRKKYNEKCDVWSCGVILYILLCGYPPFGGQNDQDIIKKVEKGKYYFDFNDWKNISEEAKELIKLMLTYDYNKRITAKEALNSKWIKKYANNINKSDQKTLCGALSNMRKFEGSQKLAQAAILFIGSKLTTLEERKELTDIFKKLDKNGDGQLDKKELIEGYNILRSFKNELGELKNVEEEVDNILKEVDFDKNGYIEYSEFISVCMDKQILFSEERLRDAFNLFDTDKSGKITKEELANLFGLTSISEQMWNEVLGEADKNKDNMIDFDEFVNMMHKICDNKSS

[6] = biological target: Plasmodium falciparum protein kinase 6 (PK6, PF3D7_1337100) (UniProt Q8IDW1); test: PfPK6 kinase inhibitors, biochemical, TCAMS library (AID 1159586); conditions: recombinant PfPK6, Kinase-Glo ATP depletion luminescence
Sequence of Plasmodium falciparum protein kinase 6 (PK6, PF3D7_1337100) (Q8IDW1 1-305): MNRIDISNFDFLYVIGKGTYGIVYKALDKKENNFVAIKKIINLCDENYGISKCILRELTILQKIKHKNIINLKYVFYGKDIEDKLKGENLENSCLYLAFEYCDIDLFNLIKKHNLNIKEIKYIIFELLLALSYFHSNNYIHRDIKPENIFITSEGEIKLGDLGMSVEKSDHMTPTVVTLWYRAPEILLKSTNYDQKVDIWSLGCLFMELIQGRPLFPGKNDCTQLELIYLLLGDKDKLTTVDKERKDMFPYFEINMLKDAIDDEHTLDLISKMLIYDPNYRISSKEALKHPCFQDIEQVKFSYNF

[7] = biological target: Protein kinase 7 (PK7), Plasmodium falciparum 3D7 (PF3D7_0213400) (UniProt Q7YTF7); test: inhibition of Plasmodium PK7 catalytic activity – biochemical, TCAMS antimalarial set, Kinase-Glo luminescence (AID 1159587); conditions: recombinant PfPK7, Kinase-Glo ATP depletion luminescence
Sequence of Protein kinase 7 (PK7), Plasmodium falciparum 3D7 (PF3D7_0213400) (Q7YTF7 1-343): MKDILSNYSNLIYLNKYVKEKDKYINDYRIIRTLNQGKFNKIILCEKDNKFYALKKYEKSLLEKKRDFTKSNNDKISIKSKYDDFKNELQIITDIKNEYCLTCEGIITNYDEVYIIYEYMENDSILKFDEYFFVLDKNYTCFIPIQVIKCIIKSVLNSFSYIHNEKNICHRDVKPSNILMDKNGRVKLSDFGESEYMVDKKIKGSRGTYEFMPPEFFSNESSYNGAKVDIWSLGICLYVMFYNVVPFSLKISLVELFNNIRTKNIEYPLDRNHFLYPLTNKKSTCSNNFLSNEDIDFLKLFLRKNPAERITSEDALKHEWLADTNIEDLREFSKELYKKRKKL

[8] = biological target: Calcium-dependent protein kinase 4 (Plasmodium falciparum (isolate 3D7)) (UniProt Q8IBS5); test: PfCDPK4 kinase inhibitors, biochemical, TCAMS library (AID 1159588; cut-off not given, nearly all actives have IC50 up to about 0.91 µM); conditions: recombinant PfCDPK4, Kinase-Glo ATP depletion luminescence
Sequence of Calcium-dependent protein kinase 4 (Plasmodium falciparum (isolate 3D7)) (Q8IBS5 whole entry, looked up): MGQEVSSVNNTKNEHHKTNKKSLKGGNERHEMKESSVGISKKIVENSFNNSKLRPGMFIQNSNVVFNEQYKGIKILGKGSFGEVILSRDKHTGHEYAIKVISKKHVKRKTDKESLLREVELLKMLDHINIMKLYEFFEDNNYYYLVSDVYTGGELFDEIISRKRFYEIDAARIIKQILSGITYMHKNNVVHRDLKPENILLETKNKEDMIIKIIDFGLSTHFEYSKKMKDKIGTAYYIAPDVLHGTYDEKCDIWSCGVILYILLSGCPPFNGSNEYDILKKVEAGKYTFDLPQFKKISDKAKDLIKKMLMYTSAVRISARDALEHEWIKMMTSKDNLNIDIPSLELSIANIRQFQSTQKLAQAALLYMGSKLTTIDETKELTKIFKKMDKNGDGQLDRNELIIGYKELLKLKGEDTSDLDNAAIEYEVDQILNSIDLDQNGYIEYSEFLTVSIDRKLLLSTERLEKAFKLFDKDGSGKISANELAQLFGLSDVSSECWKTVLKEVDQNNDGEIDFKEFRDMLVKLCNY

Compound	growth inhibition [1]	inhibition [2]	inhibition [3]	growth inhibition [4]	outcome [5]	outcome [6]	outcome [7]	outcome [8]
COc1cc(NC(=O)/C=C/c2cc(F)cc(F)c2F)cc(OCCN2CCCCC2)c1	80% (active)	10%	0%	102% (active)	inactive	inactive	inactive	inactive
c1ccc(C23N=C(Nc4nc5ccccc5[nH]4)NC2(c2ccccc2)NC(Nc2nc4ccccc4[nH]2)=N3)cc1 (stereo not given)	89% (active)	2%	3%	97% (active)	inactive	inactive	inactive	inactive
CC(C)(C(=O)NCCC1CCN(CCCCCNC(=O)/C=C/c2ccc(Cl)c(Cl)c2)CC1)c1ccc(Cl)cc1	33%	92% (active)	-2%	89% (active)	inactive	inactive	inactive	inactive
COc1cccc(NC(=O)Cn2c(C)c(C(=O)C(F)(F)F)c3ccccc32)c1	94% (active)	2%	-5%	97% (active)	inactive	inactive	inactive	inactive
COc1ccc(C(=O)NCCCCN2CCC(c3ccc4c(c3OC)CCCC4)CC2)cc1-c1ccc(C(F)(F)F)cc1	56% (active)	67% (active)	5%	100% (active)	inactive	inactive	inactive	inactive
CCOc1cc(C)ccc1C1CCN(CCCCNC(=O)c2cnc(-c3ccc(C(F)(F)F)cc3)[nH]2)CC1	97% (active)	16%	2%	95% (active)	inactive	inactive	inactive	inactive
Cc1cccc2[nH]c(-c3ccc(-c4ccc(NC(=O)NCc5ccc(F)cc5)cc4)cc3)nc12	99% (active)	70% (active)	-3%	100% (active)	inactive	inactive	inactive	inactive
CCC(c1ccccc1)c1nn2c(-c3cccs3)nnc2s1 (stereo not given)	95% (active)	10%	-4%	97% (active)	inactive	inactive	inactive	inactive
COC(=O)CNC(c1ccccc1)c1cc(Br)ccc1NC(=O)c1ccccc1Br (stereo not given)	77% (active)	10%	-1%	99% (active)	inactive	inactive	inactive	inactive
CCOC(=O)c1ccc(N2CCCCC2)c(NC(=O)C(Cl)(Cl)Cl)c1	97% (active)	11%	1%	96% (active)	inactive	inactive	inactive	inactive
O=C(Nc1ccsc1)Nc1cccc(-c2cccc(-c3nc4ccc(F)cc4[nH]3)c2)c1	41%	46%	2%	100% (active)	inactive	inactive	inactive	inactive
Nc1cc(C=Cc2ccc([N+](=O)[O-])s2)nc2ccccc12	48%	89% (active)	-7%	98% (active)	inactive	inactive	inactive	inactive
O=C(c1cc(-c2ccccc2)n[nH]1)N1CCN(S(=O)(=O)c2ccc(Cl)s2)CC1	81% (active)	9%	1%	88% (active)	inactive	inactive	inactive	inactive
CCc1c(CCNC/C=C/C=C/CNCCc2ccc(OC)c(OC)c2CC)ccc(OC)c1OC	99% (active)	75% (active)	3%	100% (active)	inactive	inactive	inactive	inactive
c1cc(COc2ccc(C3=NCCN3)cc2)nc(COc2ccc(C3=NCCN3)cc2)c1	98% (active)	8%	-2%	100% (active)	inactive	inactive	inactive	inactive
Cc1cccc2[nH]c(-c3ccc(-c4ccc(NC(=O)CN5CCN(C)CC5)cc4)s3)nc12	86% (active)	56% (active)	-9%	95% (active)	inactive	inactive	inactive	inactive
CN(C(=O)C(C)(C)Oc1ccc(Cl)cc1)C1CCN(CCCCCNC(=O)/C=C/c2ccc(Cl)c(Cl)c2)CC1	26%	86% (active)	0%	96% (active)	inactive	inactive	inactive	inactive
CN(C)CCCn1cncc1-c1ccc2ncnc(Nc3ccc4c(cnn4Cc4ccccc4)c3)c2c1	77% (active)	17%	-2%	101% (active)	inactive	inactive	inactive	inactive
O=C(Nc1ccc(-c2nc3ccc(NC(=O)c4ccc(Br)cc4)cc3[nH]2)cc1)c1ccc(Br)cc1	4%	40%	3%	98% (active)	inactive	inactive	inactive	inactive
COc1cc(C(=O)NC2CC(C)(C)N(C)C(C)(C)C2)ccc1-c1nc2cc(Cl)c(Cl)cc2[nH]1	99% (active)	69% (active)	5%	100% (active)	inactive	inactive	inactive	inactive

Compound	growth inhibition [1]	inhibition [2]	inhibition [3]	growth inhibition [4]	outcome [5]	outcome [6]	outcome [7]	outcome [8]
COc1ccc(-c2nc3c(NCc4ccccc4)nccc3[nH]2)c(OC)c1	21%	16%	4%	99% (active)	inactive	inactive	inactive	inactive
CN(C)c1ccc(CN2CCCC(CNC(=O)c3ccc(-c4cccc(C(F)(F)F)c4)s3)C2)cc1 (stereo not given)	37%	32%	0%	89% (active)	inactive	inactive	inactive	inactive
O=[N+]([O-])c1cccc(-n2nc(NCc3ccc(Cl)cc3)nc2-c2ccc(F)c(C(F)(F)F)c2)c1	93% (active)	6%	-3%	98% (active)	inactive	inactive	inactive	inactive
NC1=NC(c2ccccc2)(c2ccccc2)C(=O)N1Cc1ccccc1Br	38%	36%	4%	93% (active)	inactive	inactive	inactive	inactive
COc1ccc(CNCc2ccc(-c3ccc(CNCCc4ccccc4)cn3)cc2)cn1	44%	16%	1%	97% (active)	inactive	inactive	inactive	inactive
COc1ccc2c(c1)CCN(CCN1CCC(CNC(=O)c3ccc(-c4ccc(C#N)cc4)cc3)CC1)C2	51% (active)	40%	2%	100% (active)	inactive	inactive	inactive	inactive
c1ccc(Oc2ccc(Nc3ccnc4cc(-c5cccc(CNCCN6CCOCC6)c5)ccc34)cc2)cc1	98% (active)	12%	7%	102% (active)	inactive	inactive	inactive	inactive
COc1c(C2CCN(CCCCNC(=O)c3cc(-c4ccc(C#N)cc4)n[nH]3)CC2)ccc2c1CCCC2	15%	36%	-6%	86% (active)	inactive	inactive	inactive	inactive
COc1cccc2cc(C(=O)N[C@@H](CC(C)C)C(=O)N[C@H](/C=N/NC(=O)OC(C)(C)C)CC(C)C)oc12	57% (active)	8%	-2%	88% (active)	inactive	inactive	inactive	inactive
Cc1nnsc1C(=O)Nc1cccc(-c2cccc(-c3nc4ccc(C(F)(F)F)cc4[nH]3)c2)c1	100% (active)	70% (active)	1%	101% (active)	inactive	inactive	inactive	inactive
Cc1nc(-c2nc(NCCc3cnccn3)ncc2-c2ccsc2)sc1C	40%	-7%	0%	98% (active)	inactive	inactive	inactive	inactive
COc1ccc(CNCc2ccc(-c3cccc(-c4nc5ccccc5[nH]4)c3)cc2)cc1	85% (active)	57% (active)	-3%	101% (active)	inactive	inactive	inactive	inactive
CN1CCN(CCCN(Cc2ccc(-c3cccc(CNCc4ccc5c(c4)OCO5)c3)cc2)C(=O)CCC2CCCC2)CC1	85% (active)	24%	-5%	92% (active)	inactive	inactive	inactive	inactive
CCN(CCCN1CCCCC1)c1cc(C)nc(Nc2ccc3c(c2)CCC3)n1	93% (active)	32%	5%	100% (active)	inactive	inactive	inactive	inactive
O=C(Nc1ccc(-c2nc3ccccc3[nH]2)cc1)c1cccc(S(=O)(=O)N2CCCC2)c1	64% (active)	0%	-5%	100% (active)	inactive	inactive	inactive	inactive
COc1ccc(NC(=O)[C@H](Cc2ccccc2)Nc2cc(C)nc(NCCc3cccs3)n2)cc1	83% (active)	12%	-2%	100% (active)	inactive	inactive	inactive	inactive
CC(C)CCNCC(O)Cn1c2ccc(Cl)cc2c2cc(Cl)ccc21 (stereo not given)	99% (active)	36%	3%	99% (active)	inactive	inactive	inactive	inactive
Cn1nc(C(=O)N2CCC(c3[nH]ncc3Cc3ccccc3)CC2)c2ccccc2c1=O	95% (active)	5%	-2%	95% (active)	inactive	inactive	inactive	inactive
Cc1ccc(NC(=O)c2cccc(CN3CCCN(CC4CCCCC4)CC3)c2)cc1F	42%	22%	-2%	85% (active)	inactive	inactive	inactive	inactive
CCNc1cc(C(=O)N[C@@H](Cc2ccccc2)[C@H](O)CNCc2cc(OC)cc(OC)c2)cc(N2CCCS2(=O)=O)c1	86% (active)	-4%	-2%	99% (active)	inactive	inactive	inactive	inactive
